Assay results from PubChem BioAssay (Tox21).
Records with an inconclusive call do not appear. A call without a number means that no potency is given here. Where a structure was tested more than once in an assay, its records may differ in their call. Active and inactive are the calls of the source. The call rests on the fitted dose curve; in most records, active means well fitted curve in the direction sought with a large enough effect in the repeat runs; inconclusive means weak or mixed curves; inactive means no such curve, though single readings can be large; an effect the other way counts as inactive or inconclusive.

test: qHTS RealTime-Glo MT Cell Viability Assay in HepG2 cells - 24 hour (AID 1224867); conditions: RealTime-Glo luminescence; series mostly up to 76.8 µM
How it was run: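 Cell number in HepG2 cultures estimated from NanoLuc luminescence generated by metabolic reduction of a prosubstrate by living cells. The homogeneous, nonlytic format allowed repeated reads at 0, 8, 16, 24, 32 and 40 h of compound exposure.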
Further: nearly all actives have a fitted effect of over 50% in size.

Row | Compound | outcome
1 | Clc1ccc(Cl)cc1 | inactive
2 | Cc1ccc(N)cc1Cl | inactive
3 | O=c1n(Cl)c(=O)n(Cl)c(=O)n1Cl | inactive
4 | O=c1ccc(=O)[nH][nH]1 | inactive
5 | COP(N)(=O)SC (configuration not stated) | inactive
6 | CCOC(=O)c1ccccc1C(=O)OCC | inactive
7 | C1CC2OC2CC1C1CO1 (configuration not stated) | inactive
8 | CC(C)OC(=O)Nc1ccccc1 | inactive
9 | CC(C#N)CCC#N (configuration not stated) | inactive
10 | O=NN1CCCC1 | inactive
11 | O=Cc1cccc(Oc2ccccc2)c1 | inactive
12 | CC(C)N1C(=O)c2ccccc2NS1(=O)=O | inactive
13 | C#CC(C)(C)NC(=O)c1cc(Cl)cc(Cl)c1 | inactive
14 | COC(=O)c1ccccc1N | inactive
15 | Cc1ccc(N)cc1N | inactive
16 | OCCN(CCO)CCO | inactive
17 | CCCCCCCCCCCC#N | inactive
18 | CN(C)CCO | inactive
19 | Nc1c(Cl)c(Cl)nc(C(=O)O)c1Cl | inactive
20 | CC(C)(C)OOC(=O)c1ccccc1 | inactive
21 | O=c1[nH]c(=O)[nH]c(=O)[nH]1 | inactive

test: qHTS RealTime-Glo MT Cell Viability Assay in HEK293 cells - 32 hour (AID 1224868); conditions: RealTime-Glo luminescence; series mostly up to 76.8 µM; further: potency means the concentration at half of the fitted maximal effect
How it was run: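 Homogeneous bioluminescent viability format in HEK293 cells (600 cells/well). Following 5 h at 37 C/5% CO2, 23 nL compound was pintooled; the signal was measured repeatedly during 40 h incubation.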

Row | Compound | Potency
22 | [N-]=[N+]=[N-] | inactive
23 | CCc1cccc(C)c1N(C(=O)CCl)C(C)COC (configuration not stated) | inactive
24 | CC(C)C1(C)N=C(c2nc3ccccc3cc2C(=O)O)NC1=O (configuration not stated) | inactive
25 | C#CCN(C)[C@H](C)Cc1ccccc1 | inactive
26 | CC(Br)C(=O)O (configuration not stated) | inactive
27 | O=C1CCCN1 | inactive
28 | CCC12COCN1COC2 | inactive
29 | CC(C)=C[C@@H]1[C@@H](C(=O)OCc2coc(Cc3ccccc3)c2)C1(C)C | inactive
30 | Cc1cc(-c2cc(C)c(N)c(C)c2)cc(C)c1N | inactive
31 | c1ccc(-c2ccccc2)cc1 | inactive
32 | O=C(NC(=O)c1c(F)cccc1F)Nc1cc(Cl)c(OC(F)(F)C(F)C(F)(F)F)cc1Cl (configuration not stated) | 12.3 µM (active) and inactive
33 | COc1ccc2c3c1O[C@H]1[C@@H](O)C=C[C@H]4[C@@H](C2)N(C)CC[C@@]341 | 43 µM (active) and inactive
34 | Clc1ccc(Cl)cc1 | inactive
35 | Cc1ccc(N)cc1Cl | inactive
36 | O=c1n(Cl)c(=O)n(Cl)c(=O)n1Cl | inactive
37 | O=c1ccc(=O)[nH][nH]1 | inactive

Row | Compound | Potency
38 | COP(N)(=O)SC (configuration not stated) | inactive
39 | CCOC(=O)c1ccccc1C(=O)OCC | inactive
40 | C1CC2OC2CC1C1CO1 (configuration not stated) | inactive
41 | CC(C)OC(=O)Nc1ccccc1 | inactive
42 | CC(C#N)CCC#N (configuration not stated) | inactive
43 | O=NN1CCCC1 | inactive
44 | O=Cc1cccc(Oc2ccccc2)c1 | inactive
45 | CC(C)N1C(=O)c2ccccc2NS1(=O)=O | inactive
46 | C#CC(C)(C)NC(=O)c1cc(Cl)cc(Cl)c1 | inactive
47 | COC(=O)c1ccccc1N | inactive
48 | OCCN(CCO)CCO | inactive
49 | CCCCCCCCCCCC#N | inactive
50 | Nc1c(Cl)c(Cl)nc(C(=O)O)c1Cl | inactive
51 | CC(C)(C)OOC(=O)c1ccccc1 | inactive
52 | O=c1[nH]c(=O)[nH]c(=O)[nH]1 | inactive
